# Experimental data as given in PubChem BioAssay AID1159580 (chemical genetic matrix, 2015).
# Among all 5,500 compounds or so, about 2,000 (36%) were called active. Not shown: some 18% with an inconclusive outcome. This is one part of the list. A number with no mark means an inactive call. No stated cut-off is given here; in the data, active means normalized growth mostly below about 0.91 (no sharp cut-off); inconclusive means no clear call, values can overlap the other calls; inactive means mostly above about 0.92.
# Experiment: chemical genetic growth profiling, strain panel (AID 1159580);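 further: tested at 20 µM; growth read once vehicle control cultures reached saturation at 30 °C; 1 = growth at the plate median or of vehicle wells; lower values mean less growth of the strain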
# Conditions: S. cerevisiae deletion strains, growth OD
# [1] = locus YAR019C, strain CDC15, hits give low values
# [2] = locus YBL105C, strain PKC1, hits give low values
# [3] = locus YBR135W, strain CKS1, hits give low values
# [4] = locus YBR136W, strain MEC1, hits give low values
# [5] = locus YBR160W, strain CDC28, hits give low values
# [6] = locus YDL017W, strain CDC7, hits give low values
# [7] = locus YDL028C, strain MPS1, hits give low values
# [8] = locus YDL108W, strain KIN28, hits give low values
# [9] = locus YDL132W, strain cdc53, hits give low values
# [10] = locus YDL214C, strain PRR2, hits give low values
# [11] = locus YDR052C, strain DBF4, hits give low values
# [12] = locus YDR054C, strain cdc34, hits give low values
# [13] = locus YDR226W, strain ADK1, hits give low values
# [14] = locus YDR477W, strain SNF1, hits give low values
# [15] = locus YER123W, strain YCK3, hits give low values
# [16] = locus YER133W, strain GLC7, hits give low values
# [17] = locus YFL009W, strain cdc4, hits give low values
# [18] = locus YFL029C, strain CAK1, hits give low values
# [19] = locus YFR003C, strain YPI1, hits give low values
# [20] = locus YFR019W, strain FAB1, hits give low values
# [21] = locus YFR028C, strain CDC14, hits give low values
# [22] = locus YGR040W, strain KSS1, hits give low values
# [23] = locus YGR052W, strain FMP48, hits give low values
# [24] = locus YGR092W, strain DBF2, hits give low values
# [25] = locus YHR030C, strain SLT2, hits give low values
# [26] = locus YHR079C, strain IRE1, hits give low values
# [27] = locus YHR082C, strain KSP1, hits give low values
# [28] = locus YHR205W, strain SCH9, hits give low values
# [29] = locus YIL147C, strain SLN1, hits give low values
# [30] = locus YJL095W, strain BCK1, hits give low values
# [31] = locus YJL128C, strain PBS2, hits give low values
# [32] = locus YJL157C, strain FAR1, hits give low values
# [33] = locus YJR016C, strain ILV3, hits give low values
# [34] = locus YJR066W, strain TOR1 (second series), hits give low values
# [35] = locus YJR066W, strain TOR1, hits give low values
# [36] = locus YKL048C, strain ELM1, hits give low values
# [37] = locus YKL067W, strain YNK1, hits give low values
# [38] = locus YKL101W, strain HSL1, hits give low values
# [39] = locus YKL193C, strain SDS22, hits give low values
# [40] = locus YKL203C, strain TOR2, hits give low values
# [41] = locus YLR113W, strain HOG1, hits give low values
# [42] = locus YLR133W, strain CKI1, hits give low values
# [43] = locus YLR403W, strain SFP1, hits give low values
# [44] = locus YML070W, strain DAK1, hits give low values
# [45] = locus YMR001C, strain CDC5, hits give low values
# [46] = locus YMR205C, strain PFK2 (second series), hits give low values
# [47] = locus YMR277W, strain FCP1, hits give low values
# [48] = locus YNL006W, strain LST8, hits give low values
# [49] = locus YNL020C, strain ARK1, hits give low values
# [50] = locus YNL161W, strain CBK1, hits give low values
# [51] = locus YNL183C, strain NPR1, hits give low values
# [52] = locus YNL207W, strain RIO2, hits give low values
# [53] = locus YNL222W, strain SSU72, hits give low values
# [54] = locus YNL307C, strain MCK1 (second series), hits give low values
# [55] = locus YOL078W, strain AVO1, hits give low values
# [56] = locus YOL136C, strain PFK27, hits give low values
# [57] = locus YOR061W, strain CKA2, hits give low values
# [58] = locus YOR119C, strain RIO1, hits give low values
# [59] = locus YOR231W, strain MKK1, hits give low values
# [60] = locus YOR329C, strain SCD5, hits give low values
# [61] = locus YPL031C, strain PHO85, hits give low values
# [62] = locus YPL153C, strain RAD53, hits give low values
# [63] = locus YPL204W, strain HRR25, hits give low values
# [64] = locus YPL209C, strain IPL1, hits give low values
# [65] = locus YPL256C, strain CLN2, hits give low values
# [66] = locus YPR025C, strain CCL1, hits give low values
# [67] = locus YPR106W, strain ISR1, hits give low values
# [68] = locus YPR111W, strain DBF20, hits give low values
# [69] = strain NNK1, hits give low values
# [70] = strain TSCII, hits give low values
structure (smiles),measurement,setting,value
COc1ccccc1C(C[N+](=O)[O-])c1c(N)n(C)c(=O)n(C)c1=O (stereo unspecified),normalized growth,[1],0.942
same,normalized growth,[2],0.955
same,normalized growth,[3],0.954
same,normalized growth,[4],0.945
same,normalized growth,[5],0.953
same,normalized growth,[6],0.958
same,normalized growth,[7],0.948
same,normalized growth,"locus YDL101C, strain DUN1, hits give low values",0.916
same,normalized growth,[8],0.945
same,normalized growth,[9],0.953
same,normalized growth,[10],0.583 (active)
same,normalized growth,[11],0.962
same,normalized growth,[12],0.945
same,normalized growth,[13],0.954
same,normalized growth,[14],0.555 (active)
same,normalized growth,[15],0.374 (active)
same,normalized growth,[16],0.602 (active)
same,normalized growth,[17],0.96
same,normalized growth,[18],0.933
same,normalized growth,[19],0.953
same,normalized growth,[20],0.263 (active)
same,normalized growth,[21],0.956
same,normalized growth,[22],0.643 (active)
same,normalized growth,[23],0.512 (active)
same,normalized growth,[24],0.443 (active)
same,normalized growth,[25],0.302 (active)
same,normalized growth,[26],0.401 (active)
same,normalized growth,[27],0.559 (active)
same,normalized growth,[28],0.21 (active)
same,normalized growth,[29],0.953
same,normalized growth,[30],0.33 (active)
same,normalized growth,[31],0.941
same,normalized growth,[32],0.593 (active)
same,normalized growth,[33],0.962
same,normalized growth,[34],0.133 (active)
same,normalized growth,[35],0.369 (active)
same,normalized growth,[36],0.654 (active)
same,normalized growth,[37],0.612 (active)
same,normalized growth,[38],0.621 (active)
same,normalized growth,[39],0.963
same,normalized growth,[40],0.61 (active)
same,normalized growth,[41],0.382 (active)
same,normalized growth,[42],0.616 (active)
same,normalized growth,[43],0.49 (active)
same,normalized growth,[44],0.527 (active)
same,normalized growth,[45],0.946
same,normalized growth,[46],0.679 (active)
same,normalized growth,[47],0.956
same,normalized growth,[48],0.957
same,normalized growth,[49],0.688 (active)
same,normalized growth,[50],0.957
same,normalized growth,[51],0.381 (active)
same,normalized growth,[52],0.954
same,normalized growth,[53],0.956
same,normalized growth,[54],0.151 (active)
same,normalized growth,[55],0.956
same,normalized growth,[56],0.485 (active)
same,normalized growth,[57],0.678
same,normalized growth,[58],0.641 (active)
same,normalized growth,[59],0.468 (active)
same,normalized growth,[60],0.956
same,normalized growth,[61],0.467 (active)
same,normalized growth,[62],0.546 (active)
same,normalized growth,[63],0.603 (active)
same,normalized growth,[64],0.95
same,normalized growth,[65],0.348 (active)
same,normalized growth,[66],0.958
same,normalized growth,[67],0.961
same,normalized growth,[68],0.966
same,normalized growth,[69],0.953
same,normalized growth,[70],0.941
CC1(C)C/C(=N/Nc2ccc(C(F)(F)F)cc2)c2cc(C(C)(C)C)c(O)c(O)c2O1,normalized growth,[1],0.989
same,normalized growth,[2],0.978
same,normalized growth,[3],0.977
same,normalized growth,[4],0.978
same,normalized growth,[5],0.976
same,normalized growth,[6],0.976
same,normalized growth,[7],0.96
same,normalized growth,[8],0.976
same,normalized growth,[9],0.977
same,normalized growth,[10],0.481 (active)
same,normalized growth,[11],0.975
same,normalized growth,[12],0.968
same,normalized growth,[13],0.988
same,normalized growth,[14],0.6 (active)
same,normalized growth,[15],0.375 (active)
same,normalized growth,[16],0.896
same,normalized growth,[17],0.979
same,normalized growth,[18],0.978
same,normalized growth,[19],0.981
same,normalized growth,[20],0.436 (active)
same,normalized growth,[21],0.98
same,normalized growth,[22],0.635 (active)
same,normalized growth,[23],0.347 (active)
same,normalized growth,[24],0.214 (active)
same,normalized growth,[25],0.246 (active)
same,normalized growth,[26],0.29 (active)
same,normalized growth,[27],0.314 (active)
same,normalized growth,[28],0.0779 (active)
same,normalized growth,[29],0.975
same,normalized growth,[30],0.283 (active)
same,normalized growth,[31],0.129 (active)
same,normalized growth,[32],0.896
same,normalized growth,[33],0.991
same,normalized growth,[34],0.355 (active)
same,normalized growth,[35],0.36 (active)
same,normalized growth,[36],0.275 (active)
same,normalized growth,[37],0.532 (active)
same,normalized growth,[38],0.204 (active)
same,normalized growth,[39],0.973
same,normalized growth,[40],0.731
same,normalized growth,[41],0.199 (active)
same,normalized growth,[42],0.419 (active)
same,normalized growth,[43],0.865
same,normalized growth,[44],0.426 (active)
same,normalized growth,[45],0.98
same,normalized growth,[46],0.364 (active)
same,normalized growth,[47],0.977
same,normalized growth,[48],0.975
same,normalized growth,[49],0.375 (active)
same,normalized growth,[50],0.976
same,normalized growth,[51],0.302 (active)
same,normalized growth,[52],0.976
same,normalized growth,[53],0.995
same,normalized growth,[54],0.116 (active)
same,normalized growth,[55],0.975
same,normalized growth,[56],0.427 (active)
same,normalized growth,[57],0.243 (active)
same,normalized growth,[58],0.534 (active)
same,normalized growth,[59],0.277 (active)
same,normalized growth,[60],0.983
same,normalized growth,[61],0.576 (active)
same,normalized growth,[62],0.436 (active)
same,normalized growth,[63],0.535 (active)
same,normalized growth,[64],0.983
same,normalized growth,[65],0.243 (active)
same,normalized growth,[66],0.981
same,normalized growth,[67],0.421 (active)
same,normalized growth,[68],0.319 (active)
same,normalized growth,[69],0.434 (active)
same,normalized growth,[70],0.986
